Inhibition data for 56 molecules are collected here from PubChem BioAssay AID1159606 (Sanford-Burnham Center for Chemical Genomics, 2016).

Screen size: about 360,000 compounds; about 7,300 (2%) were called active. Rule as the data show it: active = inhibition above about 50%; inactive = the rest. Many of the other results were omitted from the sample, so actives are more common in it than they were.

In general, inhibition refers to the drop in the measured response relative to a control, in per cent.

This assay can be described thus: blockers of TWEAK-induced Fn14 reporter activity – luciferase reporter cells, uHTS, primary screen (AID 1159606). The conditions noted are these: TWEAK-stimulated Fn14 reporter cells, luciferase luminescence, 8 h; at 10 µM; active compounds read high. For orientation: In a reporter assay the amount or activity of a reporter protein is the signal.
Turning to `CC(=O)Nc1c2c(nn1-c1cccc(C)c1)CSC2`, the inhibition was -5.72% (inactive).
To `CC(Sc1nncn1C)C(=O)NCCC1=CCCCC1` (stereo unspecified) belongs -1.74% (inactive).
Under `COc1ccc2c(c1OC)C(=O)OC2Nc1nc(-c2ccccc2)cs1` (stereo unspecified) stands 66.1% (active).
Under `CCOC(=O)CCc1c(C)c2ccc(OCc3nn[nH]n3)c(C)c2oc1=O` stands 11.4% (inactive).
For `NS(=O)(=O)c1ccc(NC(=O)COC(=O)c2ccco2)cc1`, the inhibition was -4.93% (inactive).
Under `COC(=O)c1cc(NC(=O)Cc2ccccc2[N+](=O)[O-])ccc1Cl` stands -1.56% (inactive); under `OC[C@@H]1CN(Cc2ccc(-c3ccccc3)cc2)C[C@H](n2cnc3c(NC4CCCC4)ncnc32)O1`, 69.7% (active).
Under `Cc1nc(N)nc(Cl)c1CCC1OCCO1` stands -6.2% (inactive); under `CCN(C(=O)Nc1cccc2ccccc12)c1ccccc1`, 11.9% (inactive); under `CN1C(=O)c2ccc(NC(=O)C3CCCCC3)cc2C1=O`, -18.9% (inactive).
Under `C[C@@H]1CN([C@@H](C)CO)C(=O)CCCn2nncc2CO[C@H]1CN(C)Cc1ccc(C(F)(F)F)cc1` stands 1.47% (inactive).
With `COc1ccc(NC(=O)CCCNC(=O)Cn2cnc3sc4c(c3c2=O)CCCC4)cc1OC`, the inhibition was 4.82% (inactive).
To `O=C(OCC(=O)N1CCN(C(=O)c2ccco2)CC1)c1c(Cl)cccc1Cl` belongs 3.09% (inactive); to `COc1ccc(C(=O)Nc2ccccc2C(=O)N/N=C/c2ccc(O)c(OC)c2)cc1`, 103% (active).
Take `COc1ccc(CNc2c(CO)cnc3c2cnn3C)cc1`: the inhibition was -5.49% (inactive).
As for `CSc1nnc(CNC(=O)c2ccccc2)n1-c1ccc(F)cc1`, the inhibition is 23.6% (inactive).
To `Cc1oc2cc([N+](=O)[O-])c(O)c([N+](=O)[O-])c2c1C(=O)c1ccc(Br)cc1` belongs 20% (inactive).
For `Cc1ccc(Cn2cc(C(=O)NN)c(=O)c3ccc(F)cc32)cc1`, the inhibition was -2.98% (inactive).
With `COc1ccccc1Cc1c(-c2ccc(Cl)cc2)nc2c3ccccc3ccn12`, the inhibition is -9.82% (inactive).
To `O=C(Nc1ccc(CSc2ccccc2)cc1)c1ccc(CN2CCOCC2)cc1` belongs 62.3% (active).
For `CS(=O)(=O)/C(C#N)=C/c1cccn1S(=O)(=O)c1ccc([N+](=O)[O-])cc1`, the inhibition is -15.1% (inactive).
To `COc1cc2c(C(=O)N3CCN(C)CC3)c(CSc3ccccc3)n(C)c2cc1Br` belongs 0.16% (inactive); to `CCOc1ccc(C(=O)NC(=S)Nc2ccc(N3CCOCC3)c(Cl)c2)cc1[N+](=O)[O-]`, 62.8% (active).
Under `COc1cc(C(=O)N2CCN(C)CC2)cc(OC)c1OC` stands 6.59% (inactive); under `OCCN1CCN(C(=S)c2ccc(-c3ccccc3)cc2)CC1`, 54.4% (active).
Under `CC1CCCCC1NC(=O)CN1CCC(O)(c2ccc3c(c2)OCO3)CC1` (stereo unspecified) stands 3.52% (inactive).
With `CCc1ccc(Oc2coc3cc(OC(=O)c4cc5ccccc5oc4=O)ccc3c2=O)cc1`, the inhibition was -16.7% (inactive).
Under `CCCc1nc2c3ccccc3ccn2c1Cc1ccccc1C(F)(F)F` stands 8.3% (inactive).
Under `CC(=O)c1ccc(NC(=O)C(C)N(C)CC(=O)Nc2ccccc2Cl)cc1` (stereo unspecified) stands -3.04% (inactive).
For the molecule `O=C(COC(=O)c1ccccn1)NNC(=O)c1ccc([N+](=O)[O-])cc1`, the inhibition is -4.89% (inactive).
Under `COc1cc(/C=C(/NC(=O)c2ccc(Cl)cc2Cl)C(=O)O)cc(OC)c1OC` stands 15.3% (inactive).
To `O=C(CN1CCN(S(=O)(=O)c2ccc(F)cc2)CC1)NC1CC1` belongs 0.09% (inactive); to `Cc1cc(C)c(C)c(S(=O)(=O)Nc2ccc(O)cc2)c1C`, 22.9% (inactive); to `Cc1cccc(NC(=S)NCCc2ccc(Cl)cc2)c1C`, 72% (active).
Under `COc1ccc(C(=O)O)cc1S(=O)(=O)NCc1cccnc1` stands 16.8% (inactive); under `Cc1nnc(NC(=O)CSc2nccn2-c2cccc(C)c2C)s1`, 12.7% (inactive).
Turning to `Cc1ccc(OCCCC(=O)Nc2ccc(N3CCOCC3)cc2)cc1`, the inhibition was 4.69% (inactive).
To `O=C1NC[C@@H](CCCCN2CCN(CCc3ccc(O)cc3)C(=O)C2=O)N(CC2CCCCC2)C1=O` belongs 10.2% (inactive).
On to `COc1ccccc1/C=C/C1=NC(=C\N(C)C)/C(=O)O1`, for which the inhibition is -17.3% (inactive).
Under `CC(=O)c1c(C)oc2ccc(NS(=O)(=O)c3ccccc3)cc12` stands 21.6% (inactive); under `CC1CN(C(=O)c2cc(COc3c(F)cccc3F)on2)CCN1C` (stereo unspecified), -6.71% (inactive); under `CSc1nnc(SCc2nc3sc(C(=O)O)c(C)c3c(=O)[nH]2)s1`, 15.4% (inactive).
To `CC(C)=CCN1CCN(Cc2ccc(Oc3ncccn3)cc2)CC1CCO` (stereo unspecified) belongs 14.3% (inactive); to `COc1nc(OC)nc(N(C)CCO)n1`, 5.06% (inactive); to `CN(C)S(=O)(=O)c1ccc(N2CCCC2)c(C(=O)NCc2ccccc2)c1`, 63.4% (active).
For `CCOc1ccc(NC(=O)CN(C)C(=O)CSc2ccccc2)cc1OCC`, the inhibition was 2.8% (inactive).
Turning to `C[C@@H]1CN([C@@H](C)CO)C(=O)CCCn2nncc2CO[C@H]1CN(C)C(=O)Nc1ccc(C(F)(F)F)cc1`, the inhibition is 106% (active).
To `O=c1c2c(nc3nc[nH]n13)CCC2` belongs 1.33% (inactive).
Under `Cc1ccc(C)c(N2CCN(C(=O)CCCn3c(=O)c4cccn4c4cccnc43)CC2)c1` stands -17.6% (inactive); under `COCCN(C(=O)C(C)N1C(=O)c2ccccc2C1=O)c1c(N)n(CC(C)C)c(=O)[nH]c1=O` (stereo unspecified), 2.19% (inactive).
Under `CCc1c(C)nc(SCC(=O)NC2CCCC2)[nH]c1=O` stands 15.7% (inactive); under `O=C(NNc1ccccc1Cl)C(O)(c1cccc(C(F)(F)F)c1)c1cccc(C(F)(F)F)c1`, 74.5% (active).
For `CN(c1ccccc1)S(=O)(=O)c1cc(C(=O)Nc2nc3ccccc3[nH]2)ccc1Cl`, the inhibition is 78.9% (active).
As for `c1ccc2c(C[n+]3csc4ccccc43)cccc2c1`, the inhibition is -11.1% (inactive).
Under `O=C(Nc1nc2ccc([N+](=O)[O-])cc2s1)c1ccc(S(=O)(=O)N2CCCc3ccccc32)cc1` stands 64.6% (active).
Take `Nc1nnnn1/N=C/c1cc([N+](=O)[O-])ccc1O`: the inhibition is -1.63% (inactive).
